Measured values published in the supplement of paper PMC11732987, “Enantioselective OTUD7B fragment discovery through chemoproteomics screening and high-throughput optimisation” (Communications Chemistry, 2025).

How the values were obtained:
Assay in all cases: log2 ratio of Biotin-Ahx-Ub-VS probe labelling (fragment/DMSO); higher = less target engagement (more negative = stronger competition), active = hit call of the paper (q ≤ 0.05, log2 ratio ≤ -1)
Settings in all cases: compound concentration: 200 uM; treatment time: 3 h
[1] = molecular target: USP34 (UniProt Q70CQ2)
Summary of the method: (§1)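 Labelled DUBs were enriched with NeutrAvidin, digested with LysC and trypsin, and run by diaPASEF LC-MS/MS. The labelling used Biotin-Ahx-Ub-VS at 0.5 µM final for 1 h on HEK293T lysate (495 µg per sample) previously treated in triplicate with fragment at 200 µM or vehicle for 3 h. Values are average log2 fragment/vehicle ratios by unpaired t-test on global-median-normalised Spectronaut quantities of proteins with ≥2 unique peptides.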

[2] = molecular target: T1, USP36 (UniProt Q9P275)
T1 sequence (whole entry): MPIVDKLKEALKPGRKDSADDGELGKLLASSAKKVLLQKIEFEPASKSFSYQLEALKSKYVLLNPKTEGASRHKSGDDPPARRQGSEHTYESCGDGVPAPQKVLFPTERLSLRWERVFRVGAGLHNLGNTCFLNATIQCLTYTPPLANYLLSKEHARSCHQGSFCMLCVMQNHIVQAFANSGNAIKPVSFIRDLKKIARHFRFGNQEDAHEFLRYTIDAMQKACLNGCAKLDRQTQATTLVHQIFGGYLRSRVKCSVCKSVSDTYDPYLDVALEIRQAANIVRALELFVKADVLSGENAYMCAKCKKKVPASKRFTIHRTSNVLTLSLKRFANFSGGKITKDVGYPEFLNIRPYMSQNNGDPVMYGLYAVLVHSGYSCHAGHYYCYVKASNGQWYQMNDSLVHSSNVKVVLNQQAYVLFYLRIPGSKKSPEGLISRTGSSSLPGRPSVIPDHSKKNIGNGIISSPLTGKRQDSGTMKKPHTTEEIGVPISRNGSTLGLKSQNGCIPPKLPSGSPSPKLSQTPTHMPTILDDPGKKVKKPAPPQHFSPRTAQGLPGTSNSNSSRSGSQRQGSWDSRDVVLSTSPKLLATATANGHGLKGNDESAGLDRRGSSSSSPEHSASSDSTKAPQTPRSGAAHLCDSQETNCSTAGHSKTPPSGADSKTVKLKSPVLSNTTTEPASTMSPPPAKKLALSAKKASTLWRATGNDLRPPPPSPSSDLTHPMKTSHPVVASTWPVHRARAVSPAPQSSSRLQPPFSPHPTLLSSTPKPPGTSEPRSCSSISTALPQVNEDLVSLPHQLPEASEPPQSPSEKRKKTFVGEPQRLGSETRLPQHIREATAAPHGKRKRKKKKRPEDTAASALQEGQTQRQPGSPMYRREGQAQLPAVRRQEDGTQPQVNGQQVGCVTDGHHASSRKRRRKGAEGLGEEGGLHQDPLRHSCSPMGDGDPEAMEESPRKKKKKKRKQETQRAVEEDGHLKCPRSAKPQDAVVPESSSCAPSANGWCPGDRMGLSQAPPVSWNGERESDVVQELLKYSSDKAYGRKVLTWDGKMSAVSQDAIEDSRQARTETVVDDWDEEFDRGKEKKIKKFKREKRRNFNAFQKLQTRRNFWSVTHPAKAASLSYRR
Summary of the method: as §1

[3] = molecular target: T2, USP38 (UniProt Q8NB14)
T2 sequence (whole entry): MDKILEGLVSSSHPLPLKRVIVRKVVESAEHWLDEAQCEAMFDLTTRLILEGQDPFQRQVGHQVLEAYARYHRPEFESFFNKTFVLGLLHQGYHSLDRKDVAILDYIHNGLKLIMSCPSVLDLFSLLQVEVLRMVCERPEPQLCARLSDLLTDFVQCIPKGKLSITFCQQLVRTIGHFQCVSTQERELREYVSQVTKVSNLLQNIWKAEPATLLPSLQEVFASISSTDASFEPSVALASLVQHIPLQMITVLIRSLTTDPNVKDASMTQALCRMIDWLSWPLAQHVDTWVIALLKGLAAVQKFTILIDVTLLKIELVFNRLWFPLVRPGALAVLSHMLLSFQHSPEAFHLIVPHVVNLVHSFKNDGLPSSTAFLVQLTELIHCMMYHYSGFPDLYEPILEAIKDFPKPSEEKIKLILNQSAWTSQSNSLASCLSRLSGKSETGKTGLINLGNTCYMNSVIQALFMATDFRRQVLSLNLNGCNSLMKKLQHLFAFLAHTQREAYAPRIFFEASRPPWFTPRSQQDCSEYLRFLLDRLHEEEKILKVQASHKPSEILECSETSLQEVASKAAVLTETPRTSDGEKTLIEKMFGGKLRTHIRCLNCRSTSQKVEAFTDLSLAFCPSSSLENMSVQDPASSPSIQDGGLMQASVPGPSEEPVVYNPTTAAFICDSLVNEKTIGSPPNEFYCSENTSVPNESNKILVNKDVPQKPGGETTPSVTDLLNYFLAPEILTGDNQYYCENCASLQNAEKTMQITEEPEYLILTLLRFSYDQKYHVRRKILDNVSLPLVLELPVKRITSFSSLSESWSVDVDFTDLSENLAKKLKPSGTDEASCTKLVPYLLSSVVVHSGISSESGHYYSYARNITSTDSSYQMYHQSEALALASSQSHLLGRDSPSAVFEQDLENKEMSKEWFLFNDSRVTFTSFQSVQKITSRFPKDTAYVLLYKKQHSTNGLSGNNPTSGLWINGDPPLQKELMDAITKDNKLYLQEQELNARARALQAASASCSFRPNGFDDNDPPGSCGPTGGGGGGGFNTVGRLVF
Summary of the method: as §1

[4] = molecular target: T3, USP39 (UniProt Q53GS9)
T3 sequence (whole entry): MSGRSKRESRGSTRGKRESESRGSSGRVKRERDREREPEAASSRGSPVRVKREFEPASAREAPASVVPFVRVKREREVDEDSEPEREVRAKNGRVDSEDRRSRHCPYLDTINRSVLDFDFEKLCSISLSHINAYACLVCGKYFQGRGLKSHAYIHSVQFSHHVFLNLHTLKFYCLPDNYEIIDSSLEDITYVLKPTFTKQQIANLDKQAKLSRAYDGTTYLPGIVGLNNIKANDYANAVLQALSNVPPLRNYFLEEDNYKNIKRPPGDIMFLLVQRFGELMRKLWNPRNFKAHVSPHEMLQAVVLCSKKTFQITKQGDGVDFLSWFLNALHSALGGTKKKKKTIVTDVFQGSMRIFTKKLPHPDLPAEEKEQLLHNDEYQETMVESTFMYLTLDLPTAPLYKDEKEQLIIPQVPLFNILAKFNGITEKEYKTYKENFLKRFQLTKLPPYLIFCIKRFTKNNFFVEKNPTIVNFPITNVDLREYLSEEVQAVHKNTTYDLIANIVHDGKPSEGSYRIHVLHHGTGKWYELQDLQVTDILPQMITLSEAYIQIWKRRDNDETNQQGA
Summary of the method: as §1

[5] = molecular target: T4, USP4 (UniProt Q13107)
T4 sequence (whole entry): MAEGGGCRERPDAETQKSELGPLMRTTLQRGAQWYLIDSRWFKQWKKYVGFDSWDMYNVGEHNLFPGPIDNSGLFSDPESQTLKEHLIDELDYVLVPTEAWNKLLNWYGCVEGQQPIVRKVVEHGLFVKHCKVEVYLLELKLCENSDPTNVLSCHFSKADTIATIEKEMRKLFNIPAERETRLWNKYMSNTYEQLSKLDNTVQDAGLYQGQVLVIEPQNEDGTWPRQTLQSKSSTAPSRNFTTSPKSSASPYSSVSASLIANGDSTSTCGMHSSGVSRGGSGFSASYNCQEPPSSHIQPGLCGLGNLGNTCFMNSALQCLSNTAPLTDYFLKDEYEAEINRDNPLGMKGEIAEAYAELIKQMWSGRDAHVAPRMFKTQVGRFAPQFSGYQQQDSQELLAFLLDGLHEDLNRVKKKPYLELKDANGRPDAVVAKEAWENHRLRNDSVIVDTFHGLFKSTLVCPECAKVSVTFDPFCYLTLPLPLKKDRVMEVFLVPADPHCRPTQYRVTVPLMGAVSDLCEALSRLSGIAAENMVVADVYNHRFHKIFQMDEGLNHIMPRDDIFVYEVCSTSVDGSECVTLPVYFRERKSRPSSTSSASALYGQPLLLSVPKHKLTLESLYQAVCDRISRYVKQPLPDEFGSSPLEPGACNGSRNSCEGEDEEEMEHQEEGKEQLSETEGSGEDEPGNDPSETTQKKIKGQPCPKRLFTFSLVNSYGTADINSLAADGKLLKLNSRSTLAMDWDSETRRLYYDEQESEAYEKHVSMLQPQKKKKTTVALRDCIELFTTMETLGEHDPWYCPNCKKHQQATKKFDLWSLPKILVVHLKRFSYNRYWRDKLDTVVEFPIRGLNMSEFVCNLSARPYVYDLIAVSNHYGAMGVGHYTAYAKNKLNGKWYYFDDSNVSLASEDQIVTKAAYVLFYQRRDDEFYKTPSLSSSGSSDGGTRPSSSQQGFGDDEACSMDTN
Summary of the method: as §1

Measured: log2 ratio of Biotin-Ahx-Ub-VS probe labelling

Sequence of USP34 (Q70CQ2 whole entry, the tested form may be a part): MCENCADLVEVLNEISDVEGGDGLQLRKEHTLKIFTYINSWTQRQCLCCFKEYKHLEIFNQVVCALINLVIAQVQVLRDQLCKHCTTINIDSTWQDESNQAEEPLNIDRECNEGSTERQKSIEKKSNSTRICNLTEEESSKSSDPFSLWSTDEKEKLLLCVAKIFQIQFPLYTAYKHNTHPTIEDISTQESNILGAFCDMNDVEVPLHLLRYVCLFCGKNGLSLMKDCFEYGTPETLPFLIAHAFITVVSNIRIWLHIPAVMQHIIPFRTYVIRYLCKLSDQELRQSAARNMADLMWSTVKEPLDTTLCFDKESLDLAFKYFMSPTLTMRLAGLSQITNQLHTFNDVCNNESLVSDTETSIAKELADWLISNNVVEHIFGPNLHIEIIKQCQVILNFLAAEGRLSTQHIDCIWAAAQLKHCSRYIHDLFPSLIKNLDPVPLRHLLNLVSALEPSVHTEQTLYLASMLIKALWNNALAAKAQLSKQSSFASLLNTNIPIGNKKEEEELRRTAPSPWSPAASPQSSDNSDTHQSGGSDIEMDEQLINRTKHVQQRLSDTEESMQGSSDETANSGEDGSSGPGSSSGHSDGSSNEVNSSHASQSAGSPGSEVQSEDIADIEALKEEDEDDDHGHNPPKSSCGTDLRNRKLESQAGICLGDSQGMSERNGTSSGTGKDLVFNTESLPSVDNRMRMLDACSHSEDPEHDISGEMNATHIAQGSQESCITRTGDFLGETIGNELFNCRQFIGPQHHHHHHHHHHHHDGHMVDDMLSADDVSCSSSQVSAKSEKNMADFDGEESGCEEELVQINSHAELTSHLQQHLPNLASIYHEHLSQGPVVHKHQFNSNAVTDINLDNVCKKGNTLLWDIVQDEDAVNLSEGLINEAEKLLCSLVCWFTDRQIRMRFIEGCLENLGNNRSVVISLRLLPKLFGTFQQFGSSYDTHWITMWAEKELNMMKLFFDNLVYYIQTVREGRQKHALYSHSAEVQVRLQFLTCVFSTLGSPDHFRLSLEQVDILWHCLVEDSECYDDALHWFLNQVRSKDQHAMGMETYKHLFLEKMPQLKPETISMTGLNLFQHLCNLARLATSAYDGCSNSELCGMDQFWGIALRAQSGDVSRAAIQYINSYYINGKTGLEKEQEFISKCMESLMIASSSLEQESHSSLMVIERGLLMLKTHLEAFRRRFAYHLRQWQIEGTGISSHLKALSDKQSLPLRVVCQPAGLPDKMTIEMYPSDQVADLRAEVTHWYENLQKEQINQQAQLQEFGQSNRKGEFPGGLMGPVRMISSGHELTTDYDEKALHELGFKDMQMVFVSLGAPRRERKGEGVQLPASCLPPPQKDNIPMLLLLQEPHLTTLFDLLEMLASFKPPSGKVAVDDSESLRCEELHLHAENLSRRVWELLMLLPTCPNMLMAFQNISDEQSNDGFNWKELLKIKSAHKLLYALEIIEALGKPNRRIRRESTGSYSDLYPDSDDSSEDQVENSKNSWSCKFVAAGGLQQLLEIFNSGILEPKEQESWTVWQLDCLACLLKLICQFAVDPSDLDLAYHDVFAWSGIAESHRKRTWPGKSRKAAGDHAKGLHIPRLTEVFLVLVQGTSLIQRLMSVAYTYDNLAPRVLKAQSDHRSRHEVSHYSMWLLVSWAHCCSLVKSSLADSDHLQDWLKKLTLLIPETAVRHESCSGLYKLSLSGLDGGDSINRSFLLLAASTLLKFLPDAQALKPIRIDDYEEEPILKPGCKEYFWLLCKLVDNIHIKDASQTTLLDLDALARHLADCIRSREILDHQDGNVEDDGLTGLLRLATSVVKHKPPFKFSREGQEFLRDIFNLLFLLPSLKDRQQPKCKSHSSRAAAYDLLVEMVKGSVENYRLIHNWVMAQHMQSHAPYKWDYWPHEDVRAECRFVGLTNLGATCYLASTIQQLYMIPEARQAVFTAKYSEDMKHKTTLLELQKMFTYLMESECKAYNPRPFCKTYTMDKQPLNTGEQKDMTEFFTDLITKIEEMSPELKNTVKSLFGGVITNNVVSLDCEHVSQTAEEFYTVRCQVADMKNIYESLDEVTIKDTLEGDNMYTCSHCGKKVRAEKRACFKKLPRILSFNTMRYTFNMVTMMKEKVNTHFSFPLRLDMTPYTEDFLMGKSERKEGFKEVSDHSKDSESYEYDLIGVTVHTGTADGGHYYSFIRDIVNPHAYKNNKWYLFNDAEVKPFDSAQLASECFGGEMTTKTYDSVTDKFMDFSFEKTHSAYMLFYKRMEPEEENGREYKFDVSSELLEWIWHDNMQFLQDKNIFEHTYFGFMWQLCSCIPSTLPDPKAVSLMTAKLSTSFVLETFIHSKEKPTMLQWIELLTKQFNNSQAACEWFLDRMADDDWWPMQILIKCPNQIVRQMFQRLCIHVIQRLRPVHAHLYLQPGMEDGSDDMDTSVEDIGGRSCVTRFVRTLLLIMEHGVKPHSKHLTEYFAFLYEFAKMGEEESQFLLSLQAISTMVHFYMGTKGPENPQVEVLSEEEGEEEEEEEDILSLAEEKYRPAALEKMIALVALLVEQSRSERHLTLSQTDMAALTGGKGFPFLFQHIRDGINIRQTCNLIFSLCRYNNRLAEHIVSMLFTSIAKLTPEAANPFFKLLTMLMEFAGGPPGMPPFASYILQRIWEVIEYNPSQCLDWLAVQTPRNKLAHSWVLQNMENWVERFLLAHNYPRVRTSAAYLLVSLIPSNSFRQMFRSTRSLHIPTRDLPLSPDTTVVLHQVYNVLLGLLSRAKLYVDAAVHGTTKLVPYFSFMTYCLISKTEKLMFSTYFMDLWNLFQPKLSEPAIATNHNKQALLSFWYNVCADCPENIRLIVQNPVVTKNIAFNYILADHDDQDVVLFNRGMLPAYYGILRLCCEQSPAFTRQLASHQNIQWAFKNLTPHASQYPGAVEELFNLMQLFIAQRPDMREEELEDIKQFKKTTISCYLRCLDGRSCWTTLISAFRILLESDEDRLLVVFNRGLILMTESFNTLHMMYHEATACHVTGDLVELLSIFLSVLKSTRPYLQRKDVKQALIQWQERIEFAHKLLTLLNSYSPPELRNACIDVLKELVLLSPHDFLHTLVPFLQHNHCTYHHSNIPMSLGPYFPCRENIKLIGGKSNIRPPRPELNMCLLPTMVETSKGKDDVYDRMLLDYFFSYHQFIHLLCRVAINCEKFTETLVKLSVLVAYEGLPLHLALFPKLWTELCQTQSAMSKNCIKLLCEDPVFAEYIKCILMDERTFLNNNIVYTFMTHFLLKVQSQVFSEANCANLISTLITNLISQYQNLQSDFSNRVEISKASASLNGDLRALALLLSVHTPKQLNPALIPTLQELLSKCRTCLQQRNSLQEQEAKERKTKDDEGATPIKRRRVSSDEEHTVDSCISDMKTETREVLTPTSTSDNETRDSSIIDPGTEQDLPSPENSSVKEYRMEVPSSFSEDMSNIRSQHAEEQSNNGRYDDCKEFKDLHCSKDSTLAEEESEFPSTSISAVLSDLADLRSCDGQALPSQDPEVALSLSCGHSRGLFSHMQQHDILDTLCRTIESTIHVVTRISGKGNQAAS

O=C(CCl)N1CCC[C@@H]1c1ccon1
inactive: [1] -0.0339 | [2] -0.122 | [3] -0.189 | [4] 0.0959 | [5] -0.394
